Experimental data reported in PubChem BioAssay AID1159580 (chemical genetic matrix, 2015).
Out of some 5,500 compounds screened, about 2,000 (36%) were called active. Roughly 18% stayed inconclusive and do not appear here. Rule as the data show it: active = normalized growth mostly below about 0.91 (no sharp cut-off); inconclusive = no clear call, values can overlap the other calls; inactive = mostly above about 0.92. This is one part of the list.

Assay: chemical genetic growth profiling, strain panel (AID 1159580);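 also: tested at 20 µM; growth read once vehicle control cultures reached saturation at 30 °C; 1 = growth at the plate median or of vehicle wells; lower values mean less growth of the strain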
Conditions: growth OD

Measured: normalized growth

CC(=O)O[C@@H]1C=C[C@@]2(C)C(C[C@@H](OC(C)=O)[C@@]3(C)C4=CC(=O)O[C@@H](c5ccoc5)[C@]4(C)CCC23)C1(C)C (some centres not stated)
active: S. cerevisiae deletion strains, locus YKL009W, strain mrt4, active compounds read low 0.364 | S. cerevisiae deletion strains, locus YKL068W, active compounds read low 0.0545 | S. cerevisiae deletion strains, locus YKL085W, strain MDH1 (second series), active compounds read low 0.0525 | S. cerevisiae deletion strains, locus YKL085W, strain MDH1, active compounds read low 0.0525 | S. cerevisiae deletion strains, locus YKR001C, strain vps1, active compounds read low 0.0622 | S. cerevisiae deletion strains, locus YLR102C, strain apc9, active compounds read low 0.0602 | S. cerevisiae deletion strains, locus YLR268W, strain sec22, active compounds read low 0.0676 | S. cerevisiae deletion strains, locus YLR371W, strain rom2, active compounds read low 0.0619 | S. cerevisiae deletion strains, locus YLR418C, strain cdc73, active compounds read low 0.0929 | S. cerevisiae deletion strains, locus YML032C, strain rad52, active compounds read low 0.15 | S. cerevisiae deletion strains, locus YML124C, strain tub3, active compounds read low 0.0589 | S. cerevisiae deletion strains, locus YMR078C, strain ctf18, active compounds read low 0.072 | S. cerevisiae deletion strains, locus YMR223W, strain ubp8, active compounds read low 0.0665 | S. cerevisiae deletion strains, locus YNL250W, strain rad50, active compounds read low 0.065 | S. cerevisiae deletion strains, locus YNL271C, strain bni1, active compounds read low 0.0603 | S. cerevisiae deletion strains, locus YNL298W, strain CLA4, active compounds read low 0.0602 | S. cerevisiae deletion strains, locus YNL307C, strain MCK1, active compounds read low 0.069 | S. cerevisiae deletion strains, locus YNR052C, strain pop2, active compounds read low 0.112 | S. cerevisiae deletion strains, locus YOL147C, strain pex11, active compounds read low 0.0888 | S. cerevisiae deletion strains, locus YOR136W, strain idh2, active compounds read low 0.0732 | S. cerevisiae deletion strains, locus YOR144C, strain elg1, active compounds read low 0.131 | S. cerevisiae deletion strains, locus YOR184W, strain ser1, active compounds read low 0.0712 | S. cerevisiae deletion strains, locus YOR316C, strain cot1, active compounds read low 0.0594 | S. cerevisiae deletion strains, locus YPR119W, strain clb2, active compounds read low 0.0629 | S. cerevisiae deletion strains, locus YPR141C, strain kar3, active compounds read low 0.0773 | S. cerevisiae deletion strains, locus YPR163C, strain tif3, active compounds read low 0.0691 | S. cerevisiae deletion strains, locus YPR167C, strain met16, active compounds read low 0.0608 | S. cerevisiae deletion strains, strain wtn01, active compounds read low 0.0601
inactive: S. cerevisiae deletion strains, locus YJR066W, strain TOR1, active compounds read low 0.928 | S. cerevisiae deletion strains, locus YJR075W, strain HOC1, active compounds read low 1.03 | S. cerevisiae deletion strains, locus YKL160W, strain elf1, active compounds read low 0.988 | S. cerevisiae deletion strains, locus YKL190W, strain CNB1, active compounds read low 1.01 | S. cerevisiae deletion strains, locus YKR026C, strain gcn3, active compounds read low 1.01 | S. cerevisiae deletion strains, locus YKR091W, strain srl3, active compounds read low 0.982 | S. cerevisiae deletion strains, locus YLL001W, strain dnm1, active compounds read low 1.02 | S. cerevisiae deletion strains, locus YLL026W, active compounds read low 1.01 | S. cerevisiae deletion strains, locus YLL041C, strain sdh2, active compounds read low 0.999 | S. cerevisiae deletion strains, locus YLR027C, strain aat2, active compounds read low 1 | S. cerevisiae deletion strains, locus YLR039C, strain RIC1, active compounds read low 0.982 | S. cerevisiae deletion strains, locus YLR058C, strain SHM2, active compounds read low 1.01 | S. cerevisiae deletion strains, locus YLR113W, strain HOG1, active compounds read low 1.01 | S. cerevisiae deletion strains, locus YLR221C, strain rsa3, active compounds read low 1.05 | S. cerevisiae deletion strains, locus YLR258W, strain gsy2, active compounds read low 0.999 | S. cerevisiae deletion strains, locus YLR262C, strain YPT6 (second series), active compounds read low 0.96 | S. cerevisiae deletion strains, locus YLR262C, strain YPT6, active compounds read low 0.986 | S. cerevisiae deletion strains, locus YLR320W, strain mms22, active compounds read low 1.02 | S. cerevisiae deletion strains, locus YLR330W, strain CHS5, active compounds read low 1.01 | S. cerevisiae deletion strains, locus YLR342W, strain FKS1 (second series), active compounds read low 1.03 | S. cerevisiae deletion strains, locus YLR342W, strain FKS1, active compounds read low 0.994 | S. cerevisiae deletion strains, locus YLR357W, strain rsc2, active compounds read low 1.03 | S. cerevisiae deletion strains, locus YLR370C, strain arc18, active compounds read low 0.983 | S. cerevisiae deletion strains, locus YLR384C, strain iki3, active compounds read low 0.983 | S. cerevisiae deletion strains, locus YML016C, strain PPZ1, active compounds read low 1.02 | S. cerevisiae deletion strains, locus YML120C, strain ndi1, active compounds read low 0.994 | S. cerevisiae deletion strains, locus YMR058W, strain fet3, active compounds read low 0.984 | S. cerevisiae deletion strains, locus YMR125W, strain sto1, active compounds read low 0.997 | S. cerevisiae deletion strains, locus YMR129W, active compounds read low 0.999 | S. cerevisiae deletion strains, locus YMR205C, strain PFK2, active compounds read low 1 | S. cerevisiae deletion strains, locus YMR231W, strain pep5, active compounds read low 0.991 | S. cerevisiae deletion strains, locus YMR263W, strain SAP30, active compounds read low 1 | S. cerevisiae deletion strains, locus YMR307W, strain GAS1, active compounds read low 1.06 | S. cerevisiae deletion strains, locus YNL067W, strain RPL9B, active compounds read low 1 | S. cerevisiae deletion strains, locus YNL071W, strain lat1, active compounds read low 0.992 | S. cerevisiae deletion strains, locus YNL128W, strain TEP1, active compounds read low 1 | S. cerevisiae deletion strains, locus YNL153C, strain GIM3, active compounds read low 0.998 | S. cerevisiae deletion strains, locus YNL183C, strain NPR1, active compounds read low 0.956 | S. cerevisiae deletion strains, locus YNL209W, strain ssb2, active compounds read low 0.985 | S. cerevisiae deletion strains, locus YNL233W, strain BNI4, active compounds read low 1 | S. cerevisiae deletion strains, locus YNL248C, strain rpa49, active compounds read low 0.961 | S. cerevisiae deletion strains, locus YNL322C, strain KRE1 (second series), active compounds read low 0.985 | S. cerevisiae deletion strains, locus YNL322C, strain KRE1, active compounds read low 1.02 | S. cerevisiae deletion strains, locus YNR049C, strain mso1, active compounds read low 0.975 | S. cerevisiae deletion strains, locus YOL006C, strain TOP1, active compounds read low 0.901 | S. cerevisiae deletion strains, locus YOR001W, strain rrp6, active compounds read low 1.01 | S. cerevisiae deletion strains, locus YOR061W, strain CKA2, active compounds read low 1.01 | S. cerevisiae deletion strains, locus YOR069W, strain VPS5, active compounds read low 1.01 | S. cerevisiae deletion strains, locus YOR070C, strain gyp1, active compounds read low 0.991 | S. cerevisiae deletion strains, locus YOR080W, strain dia2, active compounds read low 0.984 | S. cerevisiae deletion strains, locus YOR083W, strain WHI5, active compounds read low 1 | S. cerevisiae deletion strains, locus YOR106W, strain vam3, active compounds read low 0.997 | S. cerevisiae deletion strains, locus YOR231W, strain MKK1, active compounds read low 0.985 | S. cerevisiae deletion strains, locus YOR265W, strain rbl2, active compounds read low 0.985 | S. cerevisiae deletion strains, locus YOR270C, strain vph1, active compounds read low 0.885 | S. cerevisiae deletion strains, locus YOR290C, strain snf2, active compounds read low 0.956 | S. cerevisiae deletion strains, locus YPL051W, strain arl3, active compounds read low 0.996 | S. cerevisiae deletion strains, locus YPL055C, strain LGE1, active compounds read low 0.968 | S. cerevisiae deletion strains, locus YPL078C, strain atp4, active compounds read low 0.982 | S. cerevisiae deletion strains, locus YPL106C, strain sse1, active compounds read low 0.975 | S. cerevisiae deletion strains, locus YPL240C, strain hsp82, active compounds read low 0.993 | S. cerevisiae deletion strains, locus YPL241C, strain CIN2, active compounds read low 1.01 | S. cerevisiae deletion strains, locus YPL256C, strain CLN2, active compounds read low 0.948 | S. cerevisiae strains, strain wild type, active compounds read low 1.02
